Rows were chosen to be rich in hits. Some 15% of all compounds tested hit in one or more screens of this group.
ELG1 repair inh = qHTS screen for small molecules that inhibit ELG1-dependent DNA repair in human embryonic kidney (HEK293T) cells expressing luciferase-tagged ELG1 | HEK293T ELG1-luciferase reporter, luminescence, 16 h; DNA damage induced by 5-fluorouridine | Potency, µM (highest dose often 46.1 µM), for inactives: top-dose activity change, negative = inhibition, usual class: inhibitors | 330,000 compounds, 2.3% hits; further: nearly all actives have a fitted effect of over 55% in size
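HEK293T cells expressing luciferase-tagged ELG1 (2,000/well) received 5-Fluorouridine plus compound or DMSO for 16 hr at 37 °C. Luciferase was read by ONE-Glo luminescence after 30 min at room temperature.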
DT40 TDP1 no CPT = qHTS for Inhibitors of human tyrosyl-DNA phosphodiesterase 1 (TDP1): qHTS in cells in absence of CPT; DT40 Tdp1-/- hTDP1 cells, no CPT, ATP luminescence, 48 h; Potency, µM (titrated, usually from 46.2 µM), for the others: top-dose activity change, negative = growth inhibition, actives largely listed as inhibitors; 420,000 compounds, 15% hits; AID 686978, 2013; further: nearly all actives have a fitted effect of over 55% in size
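DT40 Tdp1-/-;hTDP1 cells, no CPT (DMSO vehicle only), 400 cells/well; compounds pin-transferred; ≥48 hr, 37 °C; CellTiter-Glo 30 min RT dark, luminescence read.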
RORg inh = qHTS for inhibitors of ROR gamma transcriptional activity. Nuclear receptor ROR-gamma (Mus musculus), P51450. Drosophila S2 Gal4-RORgamma UAS-luciferase reporter, 20 h. Potency, µM (titrated, usually from 53.6 µM), for inactives: at the highest dose activity change, negative = inhibition, hits mostly inhibitors. 310,000 compounds, 5.4% hits. AID 2551, 2010; further: nearly all actives have a fitted effect of over 60% in size
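Drosophila S2 cells stably expressing Gal4-DBD/mouse RORγ fusion under metallothionein promoter plus UAS-luciferase; compound 1 h, then 700 uM CuSO4 induction for 20 h at ambient temperature; inhibition read as reduced luminescence.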
DT40 TDP1 CPT = qHTS for Inhibitors of human tyrosyl-DNA phosphodiesterase 1 (TDP1): qHTS in cells in presence of CPT. chicken DT40 Tdp1-/-;hTDP1 cells + 20 nM CPT, ATP luminescence, 48 h. Potency, µM (doses to about 46.2 µM), inactives show top-dose activity change, negative = growth inhibition, hits mostly inhibitors. 420,000 compounds, 12% hits. AID 686979, 2013; further: nearly all actives have a fitted effect of over 55% in size
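Chicken DT40 Tdp1-/- cells complemented with human TDP1, 400 cells/well, exposed to compounds plus 20 nM camptothecin for at least 48 h at 37 C; viability read as ATP content by CellTiter-Glo luminescence.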
ALOX12 inh = Primary qHTS assay for inhibitors of human arachidonate 12S-lipoxygenase (ALOX12): Round 2 | 580,000 compounds, 1.1% hits | purified 12hLO, xylenol orange hydroperoxide absorbance | Polyunsaturated fatty acid lipoxygenase ALOX12 (Homo sapiens), P18054 | Potency, µM (highest dose often 108 µM), for the others: at the highest dose activity change, negative = inhibition, hits mostly inhibitors | AID 1671190, 2021
Target sequence (P18054 whole entry, looked up): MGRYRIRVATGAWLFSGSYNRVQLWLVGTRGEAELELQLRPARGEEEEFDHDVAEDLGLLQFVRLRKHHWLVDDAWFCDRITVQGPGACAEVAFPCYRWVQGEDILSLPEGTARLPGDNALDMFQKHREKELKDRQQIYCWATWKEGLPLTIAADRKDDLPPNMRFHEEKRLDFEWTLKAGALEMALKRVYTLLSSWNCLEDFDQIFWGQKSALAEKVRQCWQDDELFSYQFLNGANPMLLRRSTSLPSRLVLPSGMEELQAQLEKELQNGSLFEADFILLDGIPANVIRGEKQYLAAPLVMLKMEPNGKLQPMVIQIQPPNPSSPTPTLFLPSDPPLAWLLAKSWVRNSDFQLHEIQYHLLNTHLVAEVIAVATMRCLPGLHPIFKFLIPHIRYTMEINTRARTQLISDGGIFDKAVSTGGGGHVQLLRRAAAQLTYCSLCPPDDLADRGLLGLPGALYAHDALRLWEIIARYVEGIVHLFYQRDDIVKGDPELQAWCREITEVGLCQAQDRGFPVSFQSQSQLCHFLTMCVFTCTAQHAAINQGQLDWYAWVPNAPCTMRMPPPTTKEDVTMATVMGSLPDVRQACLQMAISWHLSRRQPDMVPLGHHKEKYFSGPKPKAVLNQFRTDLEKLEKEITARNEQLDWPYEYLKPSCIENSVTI
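Purified human 12hLO at 150 nM in 25 mM Hepes, 0.01% Triton X-100, pH 7.0, preincubated 15 min at room temperature with compound. Reaction started with 40 uM arachidonic acid, 30 min at room temperature. Hydroperoxide measured by Fe-xylenol orange, 573/405 nm absorbance ratio.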
VP16 counter = VP16 counterscreen qHTS for inhibitors of ROR gamma transcriptional activity; Drosophila S2 Gal4-VP16 UAS-luciferase, luminescence, 20 h; Potency, µM (top dose mostly 53.6 µM), inactives show top-dose activity, negative = inhibition, hits mostly inhibitors; 310,000 compounds, 3.5% hits; AID 2546, 2010;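 further: Gal4-VP16 expression switched on by copper sulfate through the metallothionein promoter; nearly all actives have a fitted effect of over 50% in size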
Active calls of the source: *; ? = inconclusive; . = no result given; [ ] = remark or other dose. The call rests on the fitted dose curve; in most records, active means well fitted curve in the direction sought with a large enough effect; inconclusive means small, poorly fitted or top-dose-only effect, or another doubt; inactive means no such curve, though single readings can be large; an effect the other way counts as inactive or inconclusive. On the % scale 0 is the no-effect control and ±100 the full control effect; potency means the concentration at half of the fitted maximal effect.

SMILES	ELG1 repair inh	DT40 TDP1 no CPT	RORg inh	DT40 TDP1 CPT	ALOX12 inh	VP16 counter
CCC(C)(C)C1CCC(NC(=S)Nc2cccc(Cl)c2Cl)CC1 (stereo not given)	.	.	.	.	0%	.
CC(Cc1cccs1)NC(=S)Nc1ccc(Cl)cc1 (stereo not given)	2%	?	7.1µM*	?	40µM*	14µM*
O=C(COc1ccc(Cl)cc1Cl)NNC(=S)Nc1ccc(F)cc1	16%	-17%	3.5µM*	-25%	?	?
COCCCn1c(SCc2nnc(-c3ccc(OC)c(OC)c3)o2)nnc1-c1ccncc1	-29%	-18%	-21%	-3%	444%	4%
CN(C)c1nccnc1OC1CCN(C(=O)CCCc2ccccc2)C1 (stereo not given)	.	.	.	.	53%	.
Cn1nc(C(=O)NC2CCCCCCC2)c(Cl)c1C(F)(F)F	.	.	.	.	3%	.
O=C(NCCc1ccc(C(F)(F)F)cc1)C12CC3CC(CC(Cl)(C3)C1)C2	.	.	.	.	-4%	.
O=C(CCC1CCCC1)N1CCCC(c2noc(COc3ccccc3F)n2)C1 (stereo not given)	.	.	.	.	-5%	.
OC[C@@H]1CN(Cc2ccc(F)cc2)C[C@H](n2cnc3c(NC4CC4)ncnc32)O1	.	-30%	.	?	9%	.
O=c1[nH]c(CSc2cccc[n+]2[O-])nc2ccccc12	?	?	?	10µM*	-12%	-7%
C=CCN1CC2(CCC1=O)CCN(c1nccc(C(F)(F)F)n1)CC2	.	.	.	.	0%	.
COc1cccc(CNC(=O)Nc2cccc(-c3nnc(Cc4ccc5c(c4)OCO5)o3)c2)c1	.	.	.	.	-10%	.
COc1cccc(NC(=O)CN2C(=O)CSc3ccc(S(=O)(=O)N4CCCC4)cc32)c1	.	?	.	?	-11%	.
CCN(CC)CCSc1nc2ccccc2n1Cc1ccccc1	-25%	16µM*	-27%	?	?	-3%
Cc1ccc(C2=NN(C(=O)c3ccco3)C(O)(C(F)(F)F)C2)cc1 (stereo not given)	-19%	?	?	?	?	?
Cc1ccc2nc(COCC(=O)N[C@H]3CC[C@@H]4CCC[C@@H]43)[nH]c2c1	.	.	.	.	19%	.
O=C(CCSc1nc(-c2ccco2)cc(C(F)(F)F)n1)N1CCCc2ccccc21	-12%	16µM*	-17%	?	?	-3%
COc1cc2c(cc1OC)-c1cc3ccc(OC)c(OC)c3c[n+]1CC2	-1%	5.2µM*	12%	5.2µM*	-12%	2%
COc1cccc(NC(=O)N[C@H]2C[C@@H](C(=O)N[C@@H](CCCNC(=O)C=C(C)C)C(N)=O)N(C(=O)C=C(C)C)C2)c1	.	.	.	.	5%	.
CCN(CC)S(=O)(=O)c1ccc(N(C)C)c(NC(=O)CSCc2c(C)noc2C)c1	21µM*	?	12%	?	-1%	-2%
COC(=O)c1ccc(C2C3=C(CC(C)(C)CC3=O)Nc3c2c(=O)n(C)c(=O)n3C)cc1 (stereo not given)	.	.	.	.	-5%	.
COCCc1noc([C@@H]2CN(CC(C)C)C[C@H]2CO)n1	.	.	.	.	43%	.
COc1cc(OC)c(OC)cc1CNC(=O)c1cc(Br)ccc1O	.	.	.	.	-51%	.
CC(C)NC(=O)c1cc2c(-c3ccc(Cl)cc3)nn(C)c2s1	?	-20%	4%	-8%	12%	-8%

Screening data: PubChem, National Center for Advancing Translational Sciences (NCATS)
